Screening results as filed in PubChem.
The entries come from a sample that favours hits as a whole.
FECH block – inhibitors of human ferrochelatase; purified FECH, Ni-mesoporphyrin absorbance 550 nm; calls only at 10 µM (by protocol); P22830; actives 3.3% (n = 20,000);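 active means enzyme reaction rate more than 3 SD below the solvent-only control wells on the same plate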;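 further: lower slope than DMSO wells means FECH inhibition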
Target sequence (P22830 whole entry, looked up): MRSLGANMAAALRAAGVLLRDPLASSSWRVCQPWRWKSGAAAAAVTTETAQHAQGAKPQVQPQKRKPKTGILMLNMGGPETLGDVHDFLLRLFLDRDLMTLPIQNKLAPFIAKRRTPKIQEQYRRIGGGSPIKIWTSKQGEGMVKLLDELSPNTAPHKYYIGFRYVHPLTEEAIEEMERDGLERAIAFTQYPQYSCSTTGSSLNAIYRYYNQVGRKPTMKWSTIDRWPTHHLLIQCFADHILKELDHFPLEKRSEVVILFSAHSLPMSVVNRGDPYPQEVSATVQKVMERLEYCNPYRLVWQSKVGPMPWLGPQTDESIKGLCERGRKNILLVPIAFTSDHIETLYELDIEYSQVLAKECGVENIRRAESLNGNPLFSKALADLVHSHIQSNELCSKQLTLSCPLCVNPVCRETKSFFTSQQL
Calls only; - = inactive; + = active, no number.

SMILES	FECH block
COc1ccc(CCNC(=O)C2CCCN2c2nnc(N3CCCCC3=O)s2)cc1OC (centres undefined)	-
COc1ccccc1CNC(=O)CN(C)Cc1c(C)nn(C)c1C	-
O=C(CC1CCN(S(=O)(=O)c2ccccc2)CC1)NCCN1CCOCC1	-
CC(C)c1ccc(S(=O)(=O)N2CCN(Cc3nc4cccnc4n3-c3ccccc3)CC2)cc1	-
CC(C)Cc1nnc2sc(CCc3nc(-c4ccco4)no3)nn12	-
Cc1c(-c2nccn2Cc2cccnc2)oc2ccccc12	+
CCNC(=O)CN1c2ccc(Br)cc2-c2ccccc2S1(=O)=O	+
Cn1c(=O)n(CC(=O)Nc2cccnc2Cl)c(=O)c2cnc(-c3ccccc3)nc21	-
CCC(NC(=O)CCC(=O)NC1CCCCCCC1)c1ccnn1C (centres undefined)	+
NS(=O)(=O)c1ccc(NC(=O)C2CCN(c3ncnc4c3nc3n4CCCCC3)CC2)cc1	-
COc1ccc(Cn2c(CNS(=O)(=O)c3ccccc3)nc3cccnc32)cc1	+
CCc1nc(OCC(=O)NC(C)c2ccccc2)c2c(C)c(C)oc2n1 (centres undefined)	-
CCOc1ccc(-c2nc(Cn3c(=O)c4cnc(-c5cccnc5)nc4n(C)c3=O)c(C)o2)cc1	-
O=C(c1ccc(C2CCCN2)s1)N(Cc1ccccc1)Cc1nccs1 (centres undefined)	-
Cc1ccc(Nc2c(-c3ccc4c(c3)CCCC4)c(=O)c2=O)c(Cl)c1	-
NS(=O)(=O)c1ccc(NC(=O)COc2ccc(-c3cnc4ccccc4n3)cc2)cc1	-
COc1ccc(-n2ccnc2-c2nc(-c3cccs3)oc2C)cn1	-
COc1ccc(OCC(=O)Nc2cc(N3CCCS3(=O)=O)ccc2C)cc1	-
Cc1ccc(N2C(=O)CCS2(=O)=O)cc1S(=O)(=O)N1CCN(c2ccccn2)CC1	-
COCCn1c(CNS(=O)(=O)c2ccccc2C)nc2cccnc21	-
CCOC(=O)N1CCC(NCc2noc(-c3ccco3)n2)CC1	-
CN1CCN(C(=O)CN2c3ccc(Br)cc3-c3ccccc3S2(=O)=O)CC1	+
CCCNC(=O)Cn1c(=O)n(Cc2ccc(C(=O)NC(C)C)cc2)c(=O)c2cc(OC)c(OC)cc21	-
O=C(Cc1csc(NC(=O)Nc2cccc(Cl)c2)n1)Nc1ccc(C(F)(F)F)cc1	-
CCOc1ccc(Nc2nc(NCc3ccccc3)nc3c2cnn3-c2ccccc2)cc1	-
SMILES	FECH block
Cc1cc(C)n(CCC(=O)N(C)Cc2noc(CC(C)C)n2)c(=O)n1	-
CCCn1c(CNS(=O)(=O)c2ccc(OC)cc2)nc2cccnc21	-
COCCNC(=O)c1nc[nH]c1C(=O)NCc1ccccc1	+
O=C([C@H]1[C@H]2C=C[C@]3(CN(C4CCCCC4)C(=O)[C@@H]13)O2)N1CCn2cncc2C1	-
Cc1cccc2c(=O)n(CCN3CCCC(c4ccccc4)C3)cnc12 (centres undefined)	-
O=C1CN(Cc2ccccc2)S(=O)(=O)c2ccccc2N1Cc1ccccc1F	+
Cc1cccc(Nc2nc(NCCCO)nc3c2cnn3-c2ccccc2)c1	-
CSc1ccccc1NC(=O)CN1c2ccc(C(C)C)cc2-c2ccccc2S1(=O)=O	-
Cn1cc(CN(C(=O)c2csc3nc(-c4ccc(F)cc4)cn23)C2CC2)cn1	-
COc1ccc(C2C=C(c3ccccc3)Nc3nc(NS(=O)(=O)c4ccc(C)cc4)nn32)cc1 (centres undefined)	-
O=c1c(NCc2ccccc2Cl)c(-c2ccc3c(c2)CCCC3)c1=O	-
COc1cccc(CNC(=O)c2nc(N3CCCC3)c3oc4ccccc4c3n2)c1	-
COc1ccc(Nc2nc(N3CCN(CCO)CC3)nc3c2cnn3-c2ccccc2)cc1	-
Cc1cccc(OCC(=O)Nc2cccc(OCc3cc(=O)n4ccc(C)cc4n3)c2)c1	-
CCCNC(=O)c1nc[nH]c1C(=O)NCC1CCCCC1	-
O=c1oc2ccccc2n1CCN1CCN(c2nccc3ccccc23)CC1	-
CCOc1ccc2nc(N3CCC(C(=O)NCCc4ccc(S(N)(=O)=O)cc4)CC3)sc2c1	-
Cc1ccc(C)c(Nc2c(-c3ccc4c(c3)CCCC4)c(=O)c2=O)c1	+
Cc1[nH]c2c(c1C(=O)N1CCN(C)C(C(=O)O)C1)C(=O)CCC2 (centres undefined)	-
COc1c[nH]c(C(=O)N[C@@H]2CC[C@@H](N)C2)cc1=O	-
Cc1ccc(N2C(=O)CCS2(=O)=O)cc1S(=O)(=O)Nc1ccccc1C(N)=O	-
CCCc1nc2nc(CC)[nH]n2c(=O)c1N	-
CC(=O)c1cccc(NC(=O)CN2CCCN(Cc3ccccc3Cl)S2(=O)=O)c1	-
COc1ccc(Nc2nc(N3CCOCC3)nc3c2cnn3-c2ccccc2)cc1	-
CCn1ccnc1-c1c(-c2ccccc2)ncn1CCSc1nccn1C	-
Cc1ccc(CC2(NC(=O)C(C)NS(C)(=O)=O)CC2)cc1 (centres undefined)	-
CCCc1c(C)nc2ncnn2c1Sc1ccc(NC(=O)c2cc(OC)cc(OC)c2)cc1	+
COc1ccc(CNc2nc3nc(CN4CCN(c5ccccc5)CC4)cc(=O)n3[nH]2)cc1	-
CCCCNC(=O)CSCc1nc(-c2ccc(Cl)cc2)no1	-
